Source: PubChem BioAssay (Tox21)
Records with an inconclusive call do not appear. Active and inactive are the calls of the source. Unless noted, calls follow the shape of the dose curve; as a rule, active = well fitted curve in the direction sought with a large enough effect in the repeat runs; inconclusive = weak or mixed curves; inactive = no such curve, though single readings can be large; an effect the other way counts as inactive or inconclusive.

Assay: qHTS assay to identify small molecule agonists of the progesterone receptor (PR) signaling pathway - cell viability counter screen (AID 1346799; calls by dose curve; also: nearly all actives have a fitted effect of over 45% in size)
Settings: PR-UAS-bla HEK293T viability, CellTiter-Glo luminescence, 16 h; series mostly up to 92.4 µM; activity change, negative = cytotoxicity: at the top concentration
Summary of the method: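 Counter screen in the PR-UAS-bla HEK293T wells (2% charcoal-stripped FBS, 16 h compound exposure at 37 C) after the bla read. CellTiter-Glo added, 30 min at room temperature, luminescence read as cell viability.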
% is scaled to controls: 0 for no effect and ±100 for the full control effect.

Structure (SMILES) | activity change, negative = cytotoxicity
CC(C)=CC(=O)O | 0.539% (inactive)
O=C(O)c1ccccc1S | 0% [at 42.5 µM] (inactive)
C=CCSCC1Nc2cc(Cl)c(S(N)(=O)=O)cc2S(=O)(=O)N1 (stereo not drawn) | 4.55% [at 42.5 µM] (inactive)
CCCCc1ccc(N)cc1 | -6.73% (inactive)
CC(C)COC(=O)c1ccccc1O | 14.9% (inactive)
CCCCCCCCCCCCCCC | 8.49% (inactive)
O=[N+]([O-])c1ccc(CCO)cc1 | 5.83% (inactive)
CCN(CC)S(=O)(=O)c1ccc(C(=O)O)cc1 | 0.0767% [at 42.5 µM] (inactive)
Nc1ccn(C2CO[C@H](CO)O2)c(=O)n1 (stereo partly drawn) | 3.35% [at 42.5 µM] (inactive)
COC(C(=O)O)c1ccccc1 (stereo not drawn) | -4.27% (inactive)
CCCCCCC(CCCCCCCCCCC(=O)OCC(COC(C)=O)OC(C)=O)OC(C)=O (stereo not drawn) | 1.03% [at 42.5 µM] (inactive)
NCC[C@H](O)C(=O)N[C@@H]1C[C@H](N)[C@@H](O[C@H]2O[C@H](CN)[C@@H](O)[C@H](O)[C@H]2O)[C@H](O)[C@H]1O[C@H]1O[C@H](CO)[C@@H](O)[C@H](N)[C@H]1O | 8.45% [at 0.349 µM] (inactive)
NC(=O)c1ncn([C@@H]2O[C@H](CO)[C@@H](O)[C@H]2O)c1N | 0.939% [at 42.5 µM] (inactive)
CCCc1ccccc1O | 3.51% (inactive)
CO | -2.73% (inactive)
C=CCOCC(O)CS(=O)(=O)O (stereo not drawn) | -5.91% (inactive)
Nc1ncnc2c1ncn2Cc1c(F)cccc1Cl | -3.02% [at 42.5 µM] (inactive)
NC(=O)CCCCC1CCSS1 (stereo not drawn) | 0.956% [at 42.5 µM] (inactive)
CC(C)c1ccc2oc3nc(N)c(C(=O)O)cc3c(=O)c2c1 | -12.8% [at 42.5 µM] (inactive)

Structure (SMILES) | activity change, negative = cytotoxicity
Fc1ccccc1-c1ccccc1 | 6.37% (inactive)
CC(C)N1C(=O)c2ccccc2C1=O | 12.1% (inactive)
O=S(=O)(O)c1ccccc1O | -0.408% (inactive)
COC(=O)CCCCCCCCC(=O)OC | -3.22% (inactive)
c1ccc(CCCc2ccccn2)cc1 | 2.61% (inactive)
O=C(O)c1ccc[n+]([O-])c1 | 6.82% [at 42.5 µM] (inactive)
NS(=O)(=O)c1cc2c(cc1Cl)NC(CSCc1ccccc1)=NS2(=O)=O | 3.51% [at 42.5 µM] (inactive)
c1ccc2cnncc2c1 | 11.8% (inactive)
CC1=CC(=O)CCC1 | 0.899% (inactive)
CN(C)N=Nc1ccccc1 | 5.3% (inactive)
NC(=S)Nc1cccc2ccccc12 | -0.848% [at 8.39 µM] (inactive)
CC(C)c1cccc(O)c1 | 0.0794% (inactive)
NC(N)=NS(=O)(=O)c1ccc(N)cc1 | 6.92% [at 42.5 µM] (inactive)
CCCCCCCCN(C)CCCCCCCC | -2.76% (inactive)
CC1(C)SC(C)(C)SC(C)(C)S1 | -10.2% (inactive)
NCCN1CCNC1=O | 1.03% (inactive)
CCCCCCCCCCC1CO1 (stereo not drawn) | 0.124% (inactive)
C=CCOc1nc(OCC=C)nc(OCC=C)n1 | -1.4% (inactive)

Assay: qHTS assay to identify small molecule antagonists of the TGF-beta/Smad signaling pathway - cell viability counter screen (AID 1346824); also: nearly all actives have a fitted effect of over 50% in size
Settings: SBE-bla HEK293T viability, CellTiter-Glo luminescence; series mostly up to 76.8 µM; viability change, negative = cytotoxic: at the top concentration
Summary of the method: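 SBE-bla HEK 293T cells, incubated overnight, then compound plus 0.25 ng/mL TGF-beta1 (stock added) for 5 hr at 37 C. Viability was read in the same wells by CellTiter-Glo luminescence after 30 min at room temperature.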

Structure (SMILES) | viability change, negative = cytotoxic
CC(C)=CC(=O)O | 4.02% (inactive)
O=C(O)c1ccccc1S | -5.72% [at 35.3 µM] (inactive)
C=CCSCC1Nc2cc(Cl)c(S(N)(=O)=O)cc2S(=O)(=O)N1 (stereo not drawn) | 4.49% [at 35.3 µM] (inactive)
CCCCc1ccc(N)cc1 | -9.1% (inactive)
CC(C)COC(=O)c1ccccc1O | 4.75% (inactive)
CCCCCCCCCCCCCCC | 0.803% (inactive)
CCN(CC)S(=O)(=O)c1ccc(C(=O)O)cc1 | -3.83% [at 35.3 µM] (inactive)
Nc1ccn(C2CO[C@H](CO)O2)c(=O)n1 (stereo partly drawn) | 0.643% [at 35.3 µM] (inactive)
COC(C(=O)O)c1ccccc1 (stereo not drawn) | -0.441% (inactive)
NCC[C@H](O)C(=O)N[C@@H]1C[C@H](N)[C@@H](O[C@H]2O[C@H](CN)[C@@H](O)[C@H](O)[C@H]2O)[C@H](O)[C@H]1O[C@H]1O[C@H](CO)[C@@H](O)[C@H](N)[C@H]1O | -7.43% [at 0.29 µM] (inactive)
NC(=O)c1ncn([C@@H]2O[C@H](CO)[C@@H](O)[C@H]2O)c1N | 5.25% [at 35.3 µM] (inactive)
CO | 5.47% (inactive)
C=CCOCC(O)CS(=O)(=O)O (stereo not drawn) | -2.01% (inactive)
Nc1ncnc2c1ncn2Cc1c(F)cccc1Cl | 3.62% [at 35.3 µM] (inactive)
NC(=O)CCCCC1CCSS1 (stereo not drawn) | -6.95% [at 35.3 µM] (inactive)
CC(C)c1ccc2oc3nc(N)c(C(=O)O)cc3c(=O)c2c1 | -3.53% [at 35.3 µM] (inactive)
CC(C)N1C(=O)c2ccccc2C1=O | 4% (inactive)
O=S(=O)(O)c1ccccc1O | -28.1% (inactive)
COC(=O)CCCCCCCCC(=O)OC | -10.5% (inactive)
O=C(O)c1ccc[n+]([O-])c1 | 0.243% [at 35.3 µM] (inactive)
NS(=O)(=O)c1cc2c(cc1Cl)NC(CSCc1ccccc1)=NS2(=O)=O | 7.82% [at 35.3 µM] (inactive)
c1ccc2cnncc2c1 | 4.29% (inactive)
CC1=CC(=O)CCC1 | -7.81% (inactive)
CN(C)N=Nc1ccccc1 | 0.168% (inactive)
NC(=S)Nc1cccc2ccccc12 | 11.5% [at 6.97 µM] (inactive)
CC(C)c1cccc(O)c1 | 1.82% (inactive)
NC(N)=NS(=O)(=O)c1ccc(N)cc1 | 1.79% [at 35.3 µM] (inactive)
CCCCCCCCN(C)CCCCCCCC | 4.43% (inactive)
CCCCCCCCCCC1CO1 (stereo not drawn) | -5.97% (inactive)
C=CCOc1nc(OCC=C)nc(OCC=C)n1 | 1.04% (inactive)

Assay: qHTS assay to identify small molecule agonists of the TGF-beta/Smad signaling pathway - cell viability counter screen (AID 1346829); also: top concentration of the series differs between compounds; nearly all actives have a fitted effect of over 45% in size
Settings: SBE-bla HEK293T viability, CellTiter-Glo luminescence, 5 h; series mostly up to 76.8 µM; activity change, negative = cytotoxicity: at the top concentration
Summary of the method: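 CellTiter-Glo luminescence readout; SBE-bla HEK 293T cells, overnight plating, compound 5 hr at 37 C/5% CO2, then bla substrate 2 hr RT, then CellTiter-Glo 30 min RT.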

Structure (SMILES) | activity change, negative = cytotoxicity
O=C(O)c1ccccc1S | 3.93% [at 35.3 µM] (inactive)
C=CCSCC1Nc2cc(Cl)c(S(N)(=O)=O)cc2S(=O)(=O)N1 (stereo not drawn) | 12.5% [at 35.3 µM] (inactive)
CCCCc1ccc(N)cc1 | 0.241% (inactive)
CC(C)COC(=O)c1ccccc1O | -1.51% (inactive)
CCCCCCCCCCCCCCC | -0.866% (inactive)
O=[N+]([O-])c1ccc(CCO)cc1 | 6.44% (inactive)
CCN(CC)S(=O)(=O)c1ccc(C(=O)O)cc1 | 8.12% [at 35.3 µM] (inactive)
Nc1ccn(C2CO[C@H](CO)O2)c(=O)n1 (stereo partly drawn) | -0.576% [at 35.3 µM] (inactive)
COC(C(=O)O)c1ccccc1 (stereo not drawn) | -7.99% (inactive)
CCCCCCC(CCCCCCCCCCC(=O)OCC(COC(C)=O)OC(C)=O)OC(C)=O (stereo not drawn) | 8.76% [at 35.3 µM] (inactive)
NCC[C@H](O)C(=O)N[C@@H]1C[C@H](N)[C@@H](O[C@H]2O[C@H](CN)[C@@H](O)[C@H](O)[C@H]2O)[C@H](O)[C@H]1O[C@H]1O[C@H](CO)[C@@H](O)[C@H](N)[C@H]1O | -7.72% [at 0.29 µM] (inactive)
NC(=O)c1ncn([C@@H]2O[C@H](CO)[C@@H](O)[C@H]2O)c1N | 6.79% [at 35.3 µM] (inactive)
CCCc1ccccc1O | 1.87% (inactive)
CO | 1.37% (inactive)
C=CCOCC(O)CS(=O)(=O)O (stereo not drawn) | 16.8% (inactive)
Nc1ncnc2c1ncn2Cc1c(F)cccc1Cl | -14.9% [at 35.3 µM] (inactive)
NC(=O)CCCCC1CCSS1 (stereo not drawn) | 8.55% [at 35.3 µM] (inactive)
CC(C)c1ccc2oc3nc(N)c(C(=O)O)cc3c(=O)c2c1 | -20.2% [at 35.3 µM] (inactive)

Structure (SMILES) | activity change, negative = cytotoxicity
Fc1ccccc1-c1ccccc1 | 2.36% (inactive)
CC(C)N1C(=O)c2ccccc2C1=O | 5.27% (inactive)
O=S(=O)(O)c1ccccc1O | -17.6% (inactive)
COC(=O)CCCCCCCCC(=O)OC | 2.83% (inactive)
c1ccc(CCCc2ccccn2)cc1 | 14.1% (inactive)
O=C(O)c1ccc[n+]([O-])c1 | 12.3% [at 35.3 µM] (inactive)
NS(=O)(=O)c1cc2c(cc1Cl)NC(CSCc1ccccc1)=NS2(=O)=O | 6.35% [at 35.3 µM] (inactive)
c1ccc2cnncc2c1 | 13.8% (inactive)
CC1=CC(=O)CCC1 | 14.5% (inactive)
CN(C)N=Nc1ccccc1 | -1.74% (inactive)
NC(=S)Nc1cccc2ccccc12 | -4.69% [at 6.97 µM] (inactive)
CC(C)c1cccc(O)c1 | 4.89% (inactive)
NC(N)=NS(=O)(=O)c1ccc(N)cc1 | 13.6% [at 35.3 µM] (inactive)
CCCCCCCCN(C)CCCCCCCC | 5.16% (inactive)
CC1(C)SC(C)(C)SC(C)(C)S1 | 3.93% (inactive)
NCCN1CCNC1=O | -5.85% (inactive)
CCCCCCCCCCC1CO1 (stereo not drawn) | -2.27% (inactive)
C=CCOc1nc(OCC=C)nc(OCC=C)n1 | -4.68% (inactive)
